Data taken from PubChem BioAssay (NCATS).
Results filed as inconclusive are left out. Entries that show only a call come without a potency. The source made the active and inactive calls. The call rests on the fitted dose curve; in most records, active means well fitted curve in the direction sought with a large enough effect; inconclusive means small, poorly fitted or top-dose-only effect, or another doubt; inactive means no such curve, though single readings can be large; an effect the other way counts as inactive or inconclusive.

These molecules were tested against Rap guanine nucleotide exchange factor 3 (Homo sapiens) (UniProt O95398) (assay: Counterscreen qHTS for antagonist of cAMP-regulated guanine nucleotide exchange factor 3 (EPAC1) (AID 1645888;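 further: fluorescence loss as bound BODIPY-GDP is released from Rap1B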)). Settings: Rap1B-BODIPY-GDP nucleotide exchange, fluorescence; series mostly up to 154 µM.
Sequence of Rap guanine nucleotide exchange factor 3 (Homo sapiens) (O95398 whole entry, looked up): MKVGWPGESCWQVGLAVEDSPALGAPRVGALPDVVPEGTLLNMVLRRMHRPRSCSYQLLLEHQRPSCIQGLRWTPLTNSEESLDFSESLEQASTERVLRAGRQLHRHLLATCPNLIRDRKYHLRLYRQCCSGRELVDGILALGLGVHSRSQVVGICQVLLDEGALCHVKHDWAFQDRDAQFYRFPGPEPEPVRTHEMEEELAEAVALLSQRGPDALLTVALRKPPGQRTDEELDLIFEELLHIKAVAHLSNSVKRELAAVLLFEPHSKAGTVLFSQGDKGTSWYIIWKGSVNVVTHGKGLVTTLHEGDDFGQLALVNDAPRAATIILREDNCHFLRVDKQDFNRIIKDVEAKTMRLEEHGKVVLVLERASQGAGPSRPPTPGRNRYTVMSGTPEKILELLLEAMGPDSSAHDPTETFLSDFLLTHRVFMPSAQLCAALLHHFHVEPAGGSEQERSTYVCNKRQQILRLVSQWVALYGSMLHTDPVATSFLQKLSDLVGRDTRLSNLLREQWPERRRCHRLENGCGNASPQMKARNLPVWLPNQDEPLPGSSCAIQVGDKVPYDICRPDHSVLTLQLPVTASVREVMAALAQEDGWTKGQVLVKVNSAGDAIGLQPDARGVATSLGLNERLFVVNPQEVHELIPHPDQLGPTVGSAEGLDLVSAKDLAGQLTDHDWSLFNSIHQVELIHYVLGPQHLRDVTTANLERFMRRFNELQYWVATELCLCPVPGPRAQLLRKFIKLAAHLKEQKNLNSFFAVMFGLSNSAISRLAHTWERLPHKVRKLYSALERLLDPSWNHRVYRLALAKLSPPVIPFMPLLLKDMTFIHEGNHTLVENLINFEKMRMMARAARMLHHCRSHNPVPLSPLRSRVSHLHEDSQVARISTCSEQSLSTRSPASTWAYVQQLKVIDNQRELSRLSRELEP
Procedure, shortened: (§1)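 Rap1B-BODIPY-GDP 250 nM + GDP 50 uM; cpds 7-pt, final 9.74 nM–152 uM (activator mode) or from 7.32 nM upwards (inhibitor mode); RT; FI 480/540 nm at 5 and 30 min, then ± cAMP, reread.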

For `Cn1cccc1/C=C1\C(=O)NC(=O)N(Cc2ccccc2)C1=O`, which outcome is on record?
Its outcome is “inactive”.

With `Cn1cc(/C=C2\C(=O)NC(=O)N(c3ccccc3)C2=O)c2ccccc21` as the molecule, how does the outcome read?
The outcome was “inactive”.

For `O=C1CN=C(c2ccccc2)c2cc(Cl)ccc2N1Cc1ccc(Cl)cc1`, which outcome is on record?
The outcome was “inactive”.

How did the outcome turn out when `COc1ccccc1-n1c(-c2cccs2)nc2ccccc2c1=O` was run?
The outcome was “inactive”.

Which outcome does the source give for `O=[N+]([O-])c1ccc(N2CCCCCC2)c2nonc12` here?
Its outcome is “inactive”.

For `O=c1[nH]c(=O)n(-c2cccc(F)c2)c(O)c1/C=C1\C=Nc2ccccc21`, which outcome is on record?
The outcome was “inactive”.

Which activity change, negative = inhibition does the source give for `CCOC(=O)c1cc(CC)sc1/N=C/C1C(=O)NC(=S)NC1=O` here?
Its activity change, negative = inhibition is -8.68% [at 30.8 µM] (inactive).

Which activity change, negative = inhibition does the source give for `O=C1NC(=O)N(Cc2ccco2)C(=O)/C1=C\c1cccn1CCOc1ccc(Cl)cc1` here?
Its activity change, negative = inhibition is -25.1% [at 30.8 µM] (inactive).

`COc1cccc(N2C(=O)NC(=O)/C(=C\c3cn(C)c4ccccc34)C2=O)c1` was tested. Which outcome did it give?
Its outcome is “inactive”.

How did the activity change, negative = inhibition turn out when `COC1C(C)OC(OC2CC(C)(O)Cc3cc4c(c(O)c32)C(=O)c2c(O)cc3c(c2C4=O)OC2OC3(C)C(O)C(N(C)C)C2O)C(OC)C1(C)OC` (centres undefined) was run?
Its activity change, negative = inhibition is 87.2% [at 30.8 µM] (inactive).

`Cc1ccccc1OCC(=O)N1CCN(CCc2ccccn2)CC1` was tested. Which outcome did it give?
The outcome was “inactive”.

Which outcome does the source give for `COc1ccc(CN2C(=O)NC(=O)/C(=C\c3ccco3)C2=O)cc1` here?
Its outcome is “inactive”.

Which outcome does the source give for `CN1/C(=C\C=C2C(=O)NC(=S)NC2=O)C(C)(C)c2ccccc21` here?
Its outcome is “inactive”.

`COCCNC(=O)Cn1cc(/C=C2\C(=O)NC(=O)N(c3ccccc3F)C2=O)c2ccccc21` was tested. Which outcome did it give?
The outcome was “inactive”.

For `Nc1cc(Cl)c2nonc2c1[N+](=O)[O-]`, which activity change, negative = inhibition is on record?
Its activity change, negative = inhibition is -3.15% [at 30.8 µM] (inactive).

Which outcome does the source give for `CCOC(=O)[C@]12Cc3cc(Cl)ccc3[C@H]1N(C(C)C)C(=O)c1ccccc12` here?
Its outcome is “inactive”.

Which activity change, negative = inhibition does the source give for `CC(C)N1C(=O)/C(=C/C=C/c2ccco2)C(=O)N(Cc2ccco2)C1=O` here?
The activity change, negative = inhibition was 52.4% [at 30.8 µM] (inactive).

The molecules below were run against Rap guanine nucleotide exchange factor 3 (Homo sapiens) (UniProt O95398) (assay: Counterscreen qHTS for agonist of cAMP-regulated guanine nucleotide exchange factor 3 (EPAC1) (AID 1645889; further: nearly all actives have a fitted effect of over 40% in size; further: potency means the concentration at half of the fitted maximal effect)). Settings: EPAC1 Rap1B-BODIPY-GDP exchange, fluorescence; series mostly up to 154 µM.
Procedure, shortened: as §1

`Nc1ccc2nonc2c1[N+](=O)[O-]` was tested. Which Potency did it give?
The Potency was 63.1 µM (active).

How did the Potency turn out when `O=[N+]([O-])c1ccc(N2CCOCC2)c2c1no[n+]2[O-]` was run?
Its Potency is “inactive”.

For `Cn1cc(/C=C2\C(=O)NC(=O)N(c3ccccc3)C2=O)c2ccccc21`, which Potency is on record?
Its Potency is “inactive”.

How did the activation turn out when `O=c1[nH]c(=S)n(-c2ccccc2F)c(O)c1C=Nc1ccc(N2CCOCC2)cc1` was run?
The activation was 32% [at 30.8 µM] (inactive).

Which Potency does the source give for `Cc1cccc(-n2c(O)c(/C=C/C=Nc3ccccc3)c(=O)[nH]c2=O)c1` here?
The Potency was 39.8 µM (active).

How did the Potency turn out when `O=[N+]([O-])c1ccc(N2CCCCCC2)c2nonc12` was run?
The Potency was 25.1 µM (active).

For `COC1C(OC(=O)c2ccc(C)[nH]2)C(O)C(Oc2ccc3c(O)c(NC(=O)c4ccc(O)c(CC=C(C)C)c4)c(=O)oc3c2Cl)OC1(C)C` (centres undefined), which Potency is on record?
Its Potency is “inactive”.

How did the Potency turn out when `O=c1[nH]c(=O)n(-c2cccc(F)c2)c(O)c1/C=C1\C=Nc2ccccc21` was run?
Its Potency is “inactive”.

`Cc1ccccc1OCC(=O)N1CCN(CCc2ccccn2)CC1` was tested. Which Potency did it give?
The Potency was “inactive”.

For `CC(C)CCn1c(=O)c(C(=O)Nc2ccccc2S(N)(=O)=O)c(O)c2ccccc21`, which Potency is on record?
Its Potency is “inactive”.

With `Nc1ccc2ccc3cccc[n+]3c2c1` as the molecule, how does the Potency read?
Its Potency is 39.8 µM (active).

How did the Potency turn out when `O=c1[nH]c(=S)n(-c2ccc(Cl)cc2)c(O)c1C=Nc1ccc(N2CCOCC2)cc1` was run?
The Potency was “inactive”.
